Results published in the supplement of paper PMC12645437, “Orthogonal IMiD-Degron Pairs Induce Selective Protein Degradation in Cells” (ACS Chemical Biology, 2025).
In all, about 8,300 sequences were measured (“log2 fold change of degron read counts, EGFP-low vs EGFP+ sorted cells (limma voom), compound-induced degradation”: median about -1.1, highest 2% from about 3.2 on). This excerpt belongs to a sample that is enriched for the highest values.

T1: CRBN, Q96SW2
T1 chain: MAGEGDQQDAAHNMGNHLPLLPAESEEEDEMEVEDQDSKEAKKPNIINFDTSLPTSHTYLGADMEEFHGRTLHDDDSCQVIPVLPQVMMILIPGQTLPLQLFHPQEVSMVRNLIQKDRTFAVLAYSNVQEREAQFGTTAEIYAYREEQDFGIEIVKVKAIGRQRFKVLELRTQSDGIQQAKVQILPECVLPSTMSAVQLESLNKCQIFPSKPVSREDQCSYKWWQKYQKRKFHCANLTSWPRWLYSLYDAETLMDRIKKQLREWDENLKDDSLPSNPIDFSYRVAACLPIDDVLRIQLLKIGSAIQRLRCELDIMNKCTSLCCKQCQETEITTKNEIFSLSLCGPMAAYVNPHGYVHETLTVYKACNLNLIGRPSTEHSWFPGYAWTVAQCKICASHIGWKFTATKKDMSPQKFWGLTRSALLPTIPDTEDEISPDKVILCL

B1: 46F_47C_49S_50V_52G_53H_54L_55F_67L_, Q9UKT9 (peptide)
chain: FCCSVCGHLFTQKGNLLRHIKL
B2: 46F_47R_49E_50Q_52G_53A_54G_55F_67L_, Q9UKT9 (peptide)
chain: FRCEQCGAGFTQKGNLLRHIKL
B3: 46F_47S_49N_50V_52G_53A_54E_55F_67L_, Q9UKT9 (peptide)
chain: FSCNVCGAEFTQKGNLLRHIKL
B4: 46F_47L_49N_50Q_52G_53H_54T_55F_67L_, Q9UKT9 (peptide)
chain: FLCNQCGHTFTQKGNLLRHIKL
B5: 46F_47I_49S_50V_52G_53H_54T_55F_67L_, Q9UKT9 (peptide)
chain: FICSVCGHTFTQKGNLLRHIKL
B6: 46F_47F_49D_50I_52G_53A_54T_55F_67L_, Q9UKT9 (peptide)
chain: FFCDICGATFTQKGNLLRHIKL
B7: 46F_47I_49E_50V_52G_53A_54S_55F_67L_, Q9UKT9 (peptide)
chain: FICEVCGASFTQKGNLLRHIKL
B8: 46F_47R_49E_50V_52G_53A_54S_55F_67L_, Q9UKT9 (peptide)
chain: FRCEVCGASFTQKGNLLRHIKL
B9: 46F_47H_49E_50V_52G_53A_54S_55F_67L_, Q9UKT9 (peptide)
chain: FHCEVCGASFTQKGNLLRHIKL
B10: 46F_47V_49E_50V_52G_53A_54S_55F_67L_, Q9UKT9 (peptide)
chain: FVCEVCGASFTQKGNLLRHIKL
B11: 46F_47M_49E_50V_52G_53A_54S_55F_67L_, Q9UKT9 (peptide)
chain: FMCEVCGASFTQKGNLLRHIKL
B12: 46F_47C_49N_50V_52G_53A_54S_55F_67L_, Q9UKT9 (peptide)
chain: FCCNVCGASFTQKGNLLRHIKL
B13: 46F_47A_49N_50V_52G_53A_54S_55F_67L_, Q9UKT9 (peptide)
chain: FACNVCGASFTQKGNLLRHIKL
B14: 46F_47Q_49E_50V_52G_53A_54D_55F_67L_, Q9UKT9 (peptide)
chain: FQCEVCGADFTQKGNLLRHIKL
B15: 46F_47Q_49E_50V_52G_53A_54S_55F_67L_, Q9UKT9 (peptide)
chain: FQCEVCGASFTQKGNLLRHIKL
B16: 46F_47Y_49E_50V_52G_53A_54S_55F_67L_, Q9UKT9 (peptide)
chain: FYCEVCGASFTQKGNLLRHIKL
B17: 46F_47A_49E_50V_52G_53A_54S_55F_67L_, Q9UKT9 (peptide)
chain: FACEVCGASFTQKGNLLRHIKL
B18: 46F_47R_49E_50I_52G_53R_54N_55F_67L_, Q9UKT9 (peptide)
chain: FRCEICGRNFTQKGNLLRHIKL

Target: T1, CRBN, Q96SW2
Test: log2 fold change of degron read counts, EGFP-low vs EGFP+ sorted cells (limma voom), compound-induced degradation; higher = more compound-induced degradation of the degron-EGFP fusion; degrons are variants of IKZF1/3 zinc finger 2; compound dose not given here
Details: Jurkat, 18 h
[1] = compound: compound 19 (5-tert-butyl-thalidomide)
[2] = compound: compound 22 (5-morpholino-thalidomide)
[3] = compound: compound 33 (diphenyl IMiD analogue)
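Note: pooled lentiviral library of zinc finger degron-EGFP fusions in mCherry-positive Jurkat cells, FACS-sorted after compound exposure, with degron abundance counted by next-generation sequencing.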

Sequence | log2 fold change of degron read counts [1] | log2 fold change of degron read counts [2] | log2 fold change of degron read counts [3] | log2 fold change of degron read counts (compound: thalidomide)
B1 | -2.25 | -2.38 | -2.22 | -2.25
B2 | -0.467 | -1.48 | 0.986 | -0.649
B3 | -1.82 | -2 | -0.491 | -1.04
B4 | -2.86 | -3.5 | -3.07 | -2.79
B5 | -2.11 | -2.3 | -3.14 | -2.67
B6 | 2.91 | 2.77 | 0.337 | -0.566
B7 | 0.0302 | 2.88 | 2.44 | 2.95
B8 | 2.07 | 1.56 | 2.15 | 2.07
B9 | 2.93 | 2.64 | 1.35 | 0.198
B10 | 1.21 | 2.91 | 2.54 | 3.54
B11 | 1.39 | 1.79 | 2.94 | 2.05
B12 | 0.743 | 0.454 | 0.99 | 0.32
B13 | 1.32 | 0.642 | -0.249 | -1.16
B14 | -0.53 | -0.0138 | 1.04 | 3.09
B15 | 2.49 | 2.89 | 2.13 | 3.53
B16 | 3.7 | 3.86 | 2.94 | 1.59
B17 | 3.87 | 2.73 | 0.799 | 1.03
B18 | -2.69 | -2.64 | -1.31 | -0.795
